# Source: PubChem BioAssay
# Active and inactive are the calls of the source.
# Assays:
# [1] = small molecules captured by biotinylated probe aFSTL3 – biochemical, small-molecule microarray, fluorescence 635/667, stem cell growth factor project, primary screen (AID 1064); settings: higher = more signal;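 note: measures binding of the biotinylated anti-FSTL3 antibody to printed compounds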
# [2] = binders from COS7 lysate, DM2A8 probe, primary screen, torsin A project, cell lysate, small-molecule microarray, fluorescence 635/667 (AID 1065); settings: higher = more signal, COS7 lysate expressing mutant human TOR1A
# [3] = small molecules captured by biotinylated probe aFGF2 – biochemical, small-molecule microarray, fluorescence 635/667, stem cell growth factor project, primary screen (AID 1067); settings: higher = more signal;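 note: measures binding of biotinylated aFGF2 protein to printed compounds on slides; z-score merges feature fluorescence and signal-to-noise across triplicate slides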
# [4] = small molecules captured by biotinylated probe aFGF10 – biochemical, small-molecule microarray, fluorescence 635/667, stem cell growth factor project, primary screen (AID 1071); settings: higher = more signal;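 note: score merges 667 nm spot intensity and signal to noise from triplicate slides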
# [5] = target: Neurogenic locus notch homolog protein 2 (Homo sapiens) (UniProt Q04721); experiment: small molecules binding Notch2 protein – biochemical, small-molecule microarray, 635 nm fluorescence, stem cell growth factors, primary screen (AID 1073); settings: higher = more signal
# [6] = target: Pro-neuregulin-1, membrane-bound isoform (Homo sapiens) (UniProt Q02297); experiment: small molecules binding neuregulin-1 protein – biochemical, small-molecule microarray, fluorescence 635/667, psychiatric disease protein project, primary screen (AID 1075); settings: NRG1 binding, 635 nm fluorescence, higher = more signal;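 note: score combines 667 nm spot fluorescence with signal to noise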
# [7] = tested on: Neuregulin-1 EGF-like domain; experiment: small molecules binding NRG1 EGF domain – biochemical, small-molecule microarray, 635 nm fluorescence, primary screen (AID 1081); settings: higher = more signal;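 note: binding of the protein to compounds printed on small-molecule microarray slides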
# [8] = FRG1 expression reporter modulators in myotubes – cell-based, C2C12 myotubes, firefly/Renilla luciferase, luminescence, FRG1 inhibition for FSHD, primary screen (AID 1084); settings: FRG1 promoter luciferase, higher = more signal, called active from +8 up or from −8 down
# [9] = small molecules captured by biotinylated probe aFST – biochemical, small-molecule microarray, fluorescence 635/667, stem cell growth factor project, primary screen (AID 1086); settings: higher = more signal;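 note: score merges 667 nm fluorescence with signal-to-noise of each printed compound spot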
# [10] = binders of probe aHhip on microarray, primary screen, stem cell growth factor project, biochemical, small-molecule microarray, fluorescence 635/667 (AID 1087); settings: higher = more signal;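 note: score merges spot fluorescence at 667nm with spot signal to noise ratio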
# Sequence of Pro-neuregulin-1, membrane-bound isoform (Homo sapiens) (Q02297 whole entry, looked up, the tested form may be a part, canonical isoform): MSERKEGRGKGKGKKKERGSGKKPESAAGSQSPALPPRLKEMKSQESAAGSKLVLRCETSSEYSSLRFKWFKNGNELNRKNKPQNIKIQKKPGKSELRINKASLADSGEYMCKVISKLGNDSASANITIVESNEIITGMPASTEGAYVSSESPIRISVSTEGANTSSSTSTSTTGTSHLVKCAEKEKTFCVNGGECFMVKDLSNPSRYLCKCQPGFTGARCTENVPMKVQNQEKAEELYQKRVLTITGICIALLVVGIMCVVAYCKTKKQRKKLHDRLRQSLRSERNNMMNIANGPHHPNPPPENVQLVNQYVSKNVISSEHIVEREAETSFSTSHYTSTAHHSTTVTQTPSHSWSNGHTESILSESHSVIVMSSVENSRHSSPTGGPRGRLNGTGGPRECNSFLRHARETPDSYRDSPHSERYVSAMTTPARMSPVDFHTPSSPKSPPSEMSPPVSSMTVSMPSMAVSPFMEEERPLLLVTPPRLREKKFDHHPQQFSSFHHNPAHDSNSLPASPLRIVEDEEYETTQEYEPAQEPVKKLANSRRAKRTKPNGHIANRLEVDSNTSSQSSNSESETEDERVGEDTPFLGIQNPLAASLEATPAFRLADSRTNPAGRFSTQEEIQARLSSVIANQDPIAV
# Sequence of Neurogenic locus notch homolog protein 2 (Homo sapiens) (Q04721 whole entry, looked up, canonical isoform): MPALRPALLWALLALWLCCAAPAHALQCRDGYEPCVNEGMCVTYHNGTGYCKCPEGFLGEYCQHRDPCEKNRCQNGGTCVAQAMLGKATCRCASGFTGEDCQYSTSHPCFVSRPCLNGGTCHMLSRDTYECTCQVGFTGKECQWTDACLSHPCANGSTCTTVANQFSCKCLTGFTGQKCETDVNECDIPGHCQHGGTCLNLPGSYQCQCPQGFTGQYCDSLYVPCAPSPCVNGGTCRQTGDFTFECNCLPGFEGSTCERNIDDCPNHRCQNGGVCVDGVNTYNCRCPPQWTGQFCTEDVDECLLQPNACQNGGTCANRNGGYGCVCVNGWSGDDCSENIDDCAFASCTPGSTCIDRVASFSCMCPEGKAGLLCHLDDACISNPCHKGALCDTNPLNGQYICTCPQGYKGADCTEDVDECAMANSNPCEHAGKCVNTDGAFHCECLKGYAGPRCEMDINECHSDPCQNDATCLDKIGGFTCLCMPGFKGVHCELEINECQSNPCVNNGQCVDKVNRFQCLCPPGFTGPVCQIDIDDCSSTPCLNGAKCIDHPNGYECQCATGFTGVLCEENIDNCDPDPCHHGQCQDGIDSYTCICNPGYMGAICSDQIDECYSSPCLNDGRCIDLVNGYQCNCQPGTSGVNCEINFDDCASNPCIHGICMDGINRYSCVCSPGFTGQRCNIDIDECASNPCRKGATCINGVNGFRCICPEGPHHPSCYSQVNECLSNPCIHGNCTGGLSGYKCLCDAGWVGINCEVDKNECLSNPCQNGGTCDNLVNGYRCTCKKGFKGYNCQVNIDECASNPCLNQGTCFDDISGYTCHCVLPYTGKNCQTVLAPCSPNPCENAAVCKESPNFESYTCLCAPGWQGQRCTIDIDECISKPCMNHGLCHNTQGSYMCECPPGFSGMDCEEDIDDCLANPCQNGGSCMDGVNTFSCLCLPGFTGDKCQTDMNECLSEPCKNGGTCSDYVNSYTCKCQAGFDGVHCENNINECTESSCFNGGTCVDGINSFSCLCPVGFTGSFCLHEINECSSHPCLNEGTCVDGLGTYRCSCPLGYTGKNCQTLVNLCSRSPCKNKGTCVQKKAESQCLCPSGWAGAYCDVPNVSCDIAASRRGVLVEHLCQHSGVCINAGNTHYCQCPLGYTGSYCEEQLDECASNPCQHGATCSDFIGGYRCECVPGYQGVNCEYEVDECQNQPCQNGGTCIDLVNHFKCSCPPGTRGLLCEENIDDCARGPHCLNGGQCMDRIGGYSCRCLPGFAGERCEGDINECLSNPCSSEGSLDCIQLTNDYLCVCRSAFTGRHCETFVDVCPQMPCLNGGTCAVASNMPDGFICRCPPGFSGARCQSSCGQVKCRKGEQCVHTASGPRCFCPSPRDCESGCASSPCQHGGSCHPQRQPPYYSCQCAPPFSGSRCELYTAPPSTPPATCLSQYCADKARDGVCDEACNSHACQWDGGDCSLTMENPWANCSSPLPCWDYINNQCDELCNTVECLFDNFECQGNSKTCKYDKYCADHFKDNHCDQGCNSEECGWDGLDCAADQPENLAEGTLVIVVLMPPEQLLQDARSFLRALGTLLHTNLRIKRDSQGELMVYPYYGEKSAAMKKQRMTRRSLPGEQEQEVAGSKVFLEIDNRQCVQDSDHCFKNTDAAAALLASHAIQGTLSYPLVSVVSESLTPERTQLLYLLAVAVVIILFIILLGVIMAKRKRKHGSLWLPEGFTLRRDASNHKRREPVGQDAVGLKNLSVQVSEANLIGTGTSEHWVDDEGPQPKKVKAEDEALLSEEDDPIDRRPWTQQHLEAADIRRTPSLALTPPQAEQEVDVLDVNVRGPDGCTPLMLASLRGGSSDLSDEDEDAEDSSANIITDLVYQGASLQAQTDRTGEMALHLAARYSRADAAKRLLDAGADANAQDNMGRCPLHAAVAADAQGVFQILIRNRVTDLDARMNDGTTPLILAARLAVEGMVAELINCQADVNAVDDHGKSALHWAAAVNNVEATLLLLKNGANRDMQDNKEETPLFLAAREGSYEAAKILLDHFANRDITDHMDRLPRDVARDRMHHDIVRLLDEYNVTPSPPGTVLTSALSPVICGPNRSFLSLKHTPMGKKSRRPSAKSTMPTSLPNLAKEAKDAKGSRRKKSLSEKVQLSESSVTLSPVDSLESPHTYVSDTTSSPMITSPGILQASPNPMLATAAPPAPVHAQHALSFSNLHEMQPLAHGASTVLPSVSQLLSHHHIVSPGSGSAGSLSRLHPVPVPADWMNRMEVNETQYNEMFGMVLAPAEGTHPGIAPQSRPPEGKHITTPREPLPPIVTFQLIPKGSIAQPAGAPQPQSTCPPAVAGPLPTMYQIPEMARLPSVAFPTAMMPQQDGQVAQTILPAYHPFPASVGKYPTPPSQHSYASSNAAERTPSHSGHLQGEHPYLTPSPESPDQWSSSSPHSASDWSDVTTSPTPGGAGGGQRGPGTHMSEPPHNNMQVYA
compound,measurement,setting,value
CCCNC(=O)[C@@]1(c2ccc([N+](=O)[O-])cc2)CC(=O)N(CC23CC4CC(CC(C4)C2)C3)[C@@H]1c1ccc(CO)cc1,composite z-score,[1],-0.271
same,composite z-score,[2],0.515
same,composite z-score,[3],0.0422
same,composite z-score,[4],0.303
same,composite z-score,[5],0.143
same,composite z-score,[6],0.582
same,composite z-score,[7],0.791
same,z-score,[8],-1.75 (inactive)
same,composite z-score,[9],1.13
same,composite z-score,[10],0.358
CN1C(=O)C2C(C1=O)C1C=C(CCCO)C2C(c2cccs2)N1C (stereo not given),composite z-score,[1],-0.855
same,composite z-score,[2],1.65
same,composite z-score,[3],-0.2
same,composite z-score,[4],0.524
same,composite z-score,[5],-0.508
same,composite z-score,[6],0.822
same,composite z-score,[7],1.19
same,z-score,[8],0.22 (inactive)
same,composite z-score,[9],-0.225
same,composite z-score,[10],-0.579
C[C@H]1NC(=O)[C@H](Cc2ccccc2)NC(=O)[C@@]23C(=O)N[C@@H](Cc4ccccc4)C2[C@H](C)[C@@]2(C)O[C@H]2C3/C=C/C/C=C\CNC1=O (stereo not given in full),composite z-score,[1],-0.231
same,composite z-score,[2],0.32
same,composite z-score,[3],-0.0878
same,composite z-score,[4],-0.32
same,composite z-score,[5],-0.221
same,composite z-score,[6],-0.547
same,composite z-score,[7],-0.867
same,z-score,[8],0.049 (inactive)
same,composite z-score,[9],-0.146
same,composite z-score,[10],0.238
COc1ccc(C(=O)Nc2cccc(CN3C(=O)[C@@]4(O[C@@H](CCn5cc(CCO)nn5)[C@H]([Si](C)(C)c5ccc(OC)cc5)[C@H]4C)c4ccccc43)c2)cc1,composite z-score,[1],-0.115
same,composite z-score,[2],0.485
same,composite z-score,[3],-0.0381
same,composite z-score,[4],0.205
same,composite z-score,[5],1.12
same,composite z-score,[6],1.08
same,composite z-score,[7],1.11
same,z-score,[8],-3.09 (inactive)
same,composite z-score,[9],0.407
same,composite z-score,[10],-0.0994
CC(C)CNC(=O)[C@@H]1c2ccccc2C(=O)N(Cc2cc(C(F)(F)F)cc(C(F)(F)F)c2)[C@H]1c1ccc(CO)cc1,composite z-score,[1],0.491
same,composite z-score,[2],-0.249
same,composite z-score,[3],0.071
same,composite z-score,[4],-0.365
same,composite z-score,[5],-0.744
same,composite z-score,[6],-0.27
same,composite z-score,[7],0.401
same,z-score,[8],0.53 (inactive)
same,composite z-score,[9],0.0438
same,composite z-score,[10],0.224
COC(=O)[C@]1(Cc2ccccc2N=[N+]=[N-])N=C(c2ccc(OCCCO)cc2)O[C@@H]1c1ccccc1N=[N+]=[N-],composite z-score,[1],-0.13
same,composite z-score,[2],-0.126
same,composite z-score,[3],-0.0512
same,composite z-score,[4],-0.102
same,composite z-score,[5],0.374
same,composite z-score,[6],0.46
same,composite z-score,[7],1.1
same,z-score,[8],3.58 (inactive)
same,composite z-score,[9],0.197
same,composite z-score,[10],-0.0994
COc1ccc(C(O)C2C=CC3C(=O)NC(=O)C3N2Nc2ccccn2)cc1OCc1ccccc1 (stereo not given),composite z-score,[1],-0.202
same,composite z-score,[2],-0.0593
same,composite z-score,[3],-0.0226
same,composite z-score,[4],0.177
same,composite z-score,[5],1.27
same,composite z-score,[6],1.71
same,composite z-score,[7],0.666
same,z-score,[8],0.387 (inactive)
same,composite z-score,[9],0.216
same,composite z-score,[10],3.69
O=C(CS)NCCCCCCNC(=O)[C@H]1C[C@H]2C(=O)NCC(=O)N2[C@H]1c1ccc(O)cc1,composite z-score,[1],0.249
same,composite z-score,[2],-0.465
same,composite z-score,[3],-0.137
same,composite z-score,[4],0.263
same,composite z-score,[5],-0.355
same,composite z-score,[6],1.22
same,composite z-score,[7],1.32
same,z-score,[8],-0.348 (inactive)
same,composite z-score,[9],-0.346
same,composite z-score,[10],0.0201
CC(C)C[C@@H]1NC(=O)[C@H]2C[C@@H](C(=O)NCCCCCCNC(=O)CS)[C@@H](c3cccc(OCCO)c3)N2C1=O,composite z-score,[1],-0.206
same,composite z-score,[2],0.0281
same,composite z-score,[3],-0.0493
same,composite z-score,[4],0.43
same,composite z-score,[5],1.39
same,composite z-score,[6],1.24
same,composite z-score,[7],1.32
same,z-score,[8],-0.154 (inactive)
same,composite z-score,[9],0.752
same,composite z-score,[10],-0.0645
NC(=O)NCC#Cc1ccc2c(c1)[C@]1(C(=O)N2)[C@H](C(=O)N2CCCCCCC2)[C@H]2C(=O)O[C@H](c3ccccc3)[C@H](c3ccccc3)N2[C@@H]1c1ccc(OCCO)cc1,composite z-score,[1],3.14
same,composite z-score,[2],0.756
same,composite z-score,[3],0.326
same,composite z-score,[4],0.904
same,composite z-score,[5],0.481
same,composite z-score,[6],0.463
same,composite z-score,[7],0.292
same,z-score,[8],0.832 (inactive)
same,composite z-score,[9],3.05
same,composite z-score,[10],3.7
C=CCOC(=O)[C@H]1[C@@H]2C(=O)O[C@@H](c3ccccc3)[C@@H](c3ccccc3)N2[C@@H](c2ccc(OCCOC(=O)[C@@H]3C[C@@H]4C(=O)NCC(=O)N4[C@@H]3c3ccc(O)cc3)cc2)[C@]12C(=O)Nc1ccccc12,composite z-score,[1],-0.214
same,composite z-score,[2],0.454
same,composite z-score,[3],-0.0296
same,composite z-score,[4],0.515
same,composite z-score,[5],-0.111
same,composite z-score,[6],-0.373
same,composite z-score,[7],1.26
same,z-score,[8],-1.27 (inactive)
same,composite z-score,[9],-0.112
same,composite z-score,[10],-0.0237
Cc1ccc(S[C@]2(C(=O)NC3CC3)CC(=O)N(C3CCCCC3)[C@@H]2c2ccc(CO)cc2I)cc1,composite z-score,[1],-0.208
same,composite z-score,[2],0.298
same,composite z-score,[3],-0.0328
same,composite z-score,[4],0.48
same,composite z-score,[5],1.03
same,composite z-score,[6],1.29
same,composite z-score,[7],1.31
same,z-score,[8],-4.48 (inactive)
same,composite z-score,[9],0.431
same,composite z-score,[10],0.118
C=CCC(OC(C)=O)[C@@H]1[C@@H](N(Cc2cccc3ccccc23)C(=O)c2ccc(C)cc2)c2cc(OCCCO)ccc2N1C(=O)Cc1ccc(OC)cc1 (stereo not given in full),composite z-score,[1],-0.186
same,composite z-score,[2],0.307
same,composite z-score,[3],-0.117
same,composite z-score,[4],0.29
same,composite z-score,[5],0.0151
same,composite z-score,[6],0.0635
same,composite z-score,[7],-0.391
same,z-score,[8],-1.71 (inactive)
same,composite z-score,[9],0.146
same,composite z-score,[10],-0.0994
O=C/C=C/c1ccc(Cl)cc1,composite z-score,[1],-0.0244
same,composite z-score,[2],-0.385
same,composite z-score,[3],0.0086
same,composite z-score,[4],0.439
same,composite z-score,[5],-0.885
same,composite z-score,[6],-0.476
same,composite z-score,[7],0.651
same,z-score,[8],-0.678 (inactive)
same,composite z-score,[9],-0.493
same,composite z-score,[10],-0.282
N[C@@H](Cc1ccccc1)Cn1cc(-c2ccccc2)nn1,composite z-score,[1],0.407
same,composite z-score,[2],0.556
same,composite z-score,[3],-0.0613
same,composite z-score,[4],-0.161
same,composite z-score,[5],0.0615
same,composite z-score,[6],0.429
same,composite z-score,[7],0.198
same,z-score,[8],0.874 (inactive)
same,composite z-score,[9],0.746
same,composite z-score,[10],-0.186
C=CC[C@@]1(C(=O)O)N=C(c2ccc(OCCCO)cc2)O[C@@H]1c1ccccc1N=[N+]=[N-],composite z-score,[1],1.44
same,composite z-score,[2],-0.0147
same,composite z-score,[3],-0.0112
same,composite z-score,[4],0.484
same,composite z-score,[5],0.0707
same,composite z-score,[6],0.915
same,composite z-score,[7],1.07
same,z-score,[8],4.25 (inactive)
same,composite z-score,[9],0.965
same,composite z-score,[10],0.421
